NPSR antagonist: antagonists of human neuropeptide S receptor cAMP signaling; 1% of 220,000 active; CHO-NPSR cells, cAMP TR-FRET, antagonist mode; Potency, µM (highest dose often 38.3 µM), usual class: inhibitors; further: nearly all actives have a fitted effect of over 50% in size
PNC inhibitor: inhibitors of perinucleolar compartment assembly; PC3M PTB-GFP, PNC prevalence imaging, 16 h; stronger effect = lower value; activity change (PNC), negative = inhibition, % at 10 µM; 3.1% of 140,000 active; AID 2417;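 active means readout at or below -70, meaning at least 70% loss of cells showing the perinucleolar compartment, a nuclear body marking cancer cells; inconclusive means readout between -30 and a set limit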
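Read-out is percentage of cells bearing a perinucleolar compartment, from automated 20x imaging of fixed, Hoechst-stained PC3M PTB-GFP cells. Cells were seeded 4 h, then exposed 16 h to compound (23 nl of library stock) in duplicate plates.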
ALDH1A1 inh: inhibitors of human aldehyde dehydrogenase 1A1 | P00352 | Purified ALDH1A1, NADH fluorescence, propionaldehyde substrate | Potency, µM (top dose mostly 75.3 µM), actives largely listed as inhibitors | 7.3% of 220,000 active | AID 1030; active means well fitted inhibition curve with a large enough effect, not every such curve was filed as active; inconclusive means small, poorly fitted or top-dose-only effect, or another doubt; inactive means no such curve, though single readings can be large or run the other way
HPGD block: blocks human HPGD enzyme activity | 4.3% of 150,000 active | purified HPGD, NADH fluorescence kinetic, PGE2 substrate | Potency, µM, most hits filed as inhibitors; active means well fitted inhibition curve with a large enough effect, not every such curve was filed as active; inconclusive means small, poorly fitted or top-dose-only effect, or another doubt; inactive means no such curve, though single readings can be large or run the other way
Target sequence (P15428 whole entry, looked up): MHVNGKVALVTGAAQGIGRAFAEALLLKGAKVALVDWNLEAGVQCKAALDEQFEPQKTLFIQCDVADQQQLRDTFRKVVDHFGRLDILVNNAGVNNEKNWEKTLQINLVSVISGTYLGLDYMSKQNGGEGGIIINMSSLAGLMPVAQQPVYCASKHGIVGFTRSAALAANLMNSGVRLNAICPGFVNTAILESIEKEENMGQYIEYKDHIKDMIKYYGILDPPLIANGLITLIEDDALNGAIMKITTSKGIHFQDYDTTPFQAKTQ
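NADH formation kinetics: reaction with 30 uM PGE2 and 1 mM NAD+ (final), 20 nM enzyme, Tris-HCl pH 8 with Tween 20, after 15 min compound preincubation at room temperature. Fluorescence change, last versus first of five reads.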
IMPase Li inh: membrane-permeable IMPase blocker, potentiated with lithium; CHO-M1 cells, IP1 TR-FRET (IP-One), carbachol + lithium; Potency, µM (doses to about 59.4 µM), most hits filed as inhibitors; 0.35% of 210,000 active;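 further: IP1 builds up when IMPase is blocked and the TR-FRET signal falls; nearly all actives have a fitted effect of over 50% in size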
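Readout is a homogeneous TR-FRET IP1 immunoassay (Ex 320, Em 665 and 620), where raised cytosolic IP1 lowers signal. Cells were CHO-M1 treated 30 min at 37C with test compounds plus a little lithium; AC50 values came from Hill-equation fitting.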
IMPase cell inh: cell-permeable inhibitors of inositol monophosphatase (IMPase) | 120,000 tested, under 10 active | P97697 | inhibition (IP1 accumulation), % at 46.1 µM | CHO-M1 cells, IP1 accumulation, HTRF TR-FRET ratio; active means well fitted curve in the direction sought with a large enough effect in the signal ratio, not every such curve was filed as active; inconclusive means small, poorly fitted or top-dose-only effect, or a change in a side signal; inactive means no such curve, though single readings can be large or run the other way; the % refers to the signal ratio;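 further: cells stimulated with carbachol in lithium chloride buffer; higher means more IMPase inhibition seen as more IP1 and lower FRET ratio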
Target sequence (P97697 whole entry, looked up): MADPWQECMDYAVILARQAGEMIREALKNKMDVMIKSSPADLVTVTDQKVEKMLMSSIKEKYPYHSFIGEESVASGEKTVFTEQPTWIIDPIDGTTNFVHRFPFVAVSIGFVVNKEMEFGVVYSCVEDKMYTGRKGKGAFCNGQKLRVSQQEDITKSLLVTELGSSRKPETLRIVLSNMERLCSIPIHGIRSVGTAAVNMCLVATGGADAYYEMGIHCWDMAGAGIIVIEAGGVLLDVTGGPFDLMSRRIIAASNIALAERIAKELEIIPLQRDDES
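The IP-One HTRF competitive assay in carbachol-stimulated CHO-M1 cells quantifies cellular IP1. Compounds spanned up to 46 uM final, and activity is expressed as AC50 from concentration-response fits of the ratio and donor data.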
Hits are given with their value; – = inactive; ? = inconclusive; · = not tested or not shown; [ ] = remark or other dose. Shown are actives, neighbours in structure and some others; about 11% of the full set was active somewhere. Unless noted, the call rests on the fitted dose curve; in most records, active means well fitted curve in the direction sought with a large enough effect; inconclusive means small, poorly fitted or top-dose-only effect, or another doubt; inactive means no such curve, though single readings can be large; an effect the other way counts as inactive or inconclusive.

SMILES | NPSR antagonist | PNC inhibitor | ALDH1A1 inh | HPGD block | IMPase Li inh | IMPase cell inh
CCCc1nc(SCC(=O)Nc2cc(C)on2)c2ccccc2n1 | – | – | – | – | ? | –
NNC(=O)c1nc[nH]c1C(=O)Nc1ccccn1 | – | · | 22µM | · | – | ·
[O-]/C(=C(\C(=S)Nc1ccc(Cl)cc1)[n+]1ccccc1)c1ccc(OC(F)F)cc1 | – | · | ? | · | – | ·
N#Cc1cccc(CS(=O)(=O)c2nc3ccccc3s2)c1 | · | · | 14µM | – | – | ·
COc1ccc(-n2c(Cc3cccn3C)nnc2SCC(=O)Nc2cccc(NC(C)=O)c2)cc1 | – | – | ? | – | – | –
O=C(Nc1ccccc1)Nc1cc(OCC(F)(F)F)cc(OCC(F)(F)F)c1 | ? | – | – | – | – | ·
N#C/C(=C\c1cccc(NC(=O)c2ccccc2Cl)c1)C(=O)NCCc1ccccc1 | – | – | 25µM | ? | – | –
COc1ccc(C(=O)Nc2ccccc2)cc1[N+](=O)[O-] | · | · | 20µM | – | – | ·
O=C(COc1cccnc1[N+](=O)[O-])Nc1ccc(S(=O)(=O)N2CCOCC2)cc1 | – | · | – | · | – | ·
CCCCCCC#CC1C=CC(OC(C)=O)C(COC(C)=O)O1 (configuration not stated) | · | · | 3.2µM | · | · | ·
Cn1nccc1CNC(=O)c1c(Cl)cnn1C | – | – | – | – | – | ·
COc1ccc(CC(=O)Nc2oc(-c3ccccc3)c(-c3ccccc3)c2C#N)cc1OC | – | -100 | – | ? | – | –
Nc1ncnc2c1ncn2Cc1ccccc1 | – | · | – | · | – | ·
CC(C)CCOc1ncnc2c1sc1nc3c(cc12)CSC(C)(C)C3 | – | – | 1.1µM | ? | – | –
O=C(O)CCCC(=O)Nc1ccc(Cl)c(Cl)c1 | – | – | – | – | – | –
CN(C)c1ccc(-c2cncnc2Nc2ccccc2)cc1 | · | · | 25.1µM | · | – | ·
C=CCn1c(SCn2nnc3ccccc3c2=O)nnc1-c1ccc(Br)cc1 | – | -84 | – | – | – | –
Cc1ccc(C)n1-c1sc2c(c1C#N)CCC(C)C2 (configuration not stated) | – | – | 25µM | – | – | –
Cc1ccc(-c2nc(CSc3nc4ccccc4c(=O)n3C)cs2)cc1 | – | – | ? | – | – | ·
CC(=O)Nc1sc2c(c1C(N)=O)CCCC2 | – | – | – | – | – | –
N#CCCn1cc(/C=N/NC(N)=S)c(-c2ccc(-c3ccccc3)cc2)n1 | – | · | – | · | – | ·
COc1ccccc1C1=NNC(=Nc2cccc(S(=O)(=O)N(C)C)c2)SC1 | – | · | 35.5µM | · | – | ·
c1c[nH]c(CN2CCN(Cc3ncc[nH]3)CC2)n1 | · | · | –[13.5 µM] | – | – | ·
COc1ccc(C2CC(c3ccccc3)n3nnnc3N2)cc1 (configuration not stated) | – | -111 | ? | – | – | –
Cc1cccc(C)c1NC(=S)NCCc1ccccn1 | – | -105 | – | – | – | ·
SMILES | NPSR antagonist | PNC inhibitor | ALDH1A1 inh | HPGD block | IMPase Li inh | IMPase cell inh
CC(=O)c1c(C)[nH]c(C(=O)N2CCCCCC2)c1C | – | – | – | 13µM | – | –
C/C(N)=C(/C#N)C(=O)COc1ncnc2ccc(Br)cc12 | – | – | – | – | – | –
CCCCn1c(SCC(=O)c2ccc(OCC)cc2)nc2cc(S(N)(=O)=O)ccc21 | – | – | 35µM | – | ? | –
CCOC(=O)c1c(C)[nH]c(C)c1C(=O)CSc1nnc(-c2ccncc2)n1Cc1ccccc1 | – | – | – | – | – | –
[O-]/[N+](=C\c1ccc(OC(F)F)cc1)c1ccccc1 | – | – | 7.94µM | – | – | –
Cc1cccc(N2C(=O)CC(N3CCN(c4ccccc4)CC3)C2=O)c1 (configuration not stated) | – | – | ? | – | – | –
COCCNC(=O)c1cc2cc(Cl)cc(Cl)c2oc1=O | – | · | 25µM | · | – | ·
CCCCCc1cc(=O)oc2c(C(CCN3CCCCC3)c3cc(OC)c(OC)c(OC)c3)c(OC)cc(OC)c12 (configuration not stated) | 10µM | · | · | · | · | ·
COc1ccc2nc(Cl)c(/C=N/Nc3ccccn3)cc2c1 | – | · | – | · | – | ·
COc1ccc(N2C(=O)[C@@H]3[C@H](C2=O)[C@H](C(=O)c2ccc(OC(C)=O)cc2)N2N=CC=C[C@@H]32)cc1 | – | – | ? | – | – | ·
O=C(CN(Cc1ccc2c(c1)OCO2)C(=O)CNC(=O)c1ccco1)NC1CCCCC1 | – | – | 22µM | – | – | –
CCOc1cc(/C=C2\N=C(SCC)SC2=O)cc([N+](=O)[O-])c1OC(C)=O | – | ? | 32µM | 13µM | – | –
Nc1c(Br)cc2oc(-c3ccccc3)nc2c1Br | – | ? | – | – | – | –
CCn1c(SCC(=O)N2CCCc3ccccc32)nnc1-c1ccoc1C | – | -100 | – | – | – | –
Cc1cc(NS(=O)(=O)c2ccc(Nc3nc(-c4ccc(O)cc4)cs3)cc2)no1 | – | ? | ? | 20µM | – | –
COc1ccc(NC(=S)NCCc2c[nH]c3ccccc23)cc1 | – | – | – | – | – | ·
O=C(C1CCN(S(=O)(=O)c2cnc[nH]2)CC1)N1CCn2c1nc1ccccc12 | – | – | – | – | – | –
Cc1ccc(-c2c3c([nH]c(=S)c2C#N)CCCC3)o1 | – | – | 7.9µM | 8.9µM | – | –
Nc1c(C(=O)O)sc2nc(-c3ccccc3)cc(-c3ccccc3)c12 | – | · | 20µM | · | · | ·
Cc1ccc(NC(=O)c2cc(S(=O)(=O)NCCC3=CCCCC3)ccc2F)cc1F | – | ? | – | – | – | –
CCCCCCCCCCCCCCCC(=O)OCC(NC(=O)C(Cl)Cl)C(O)c1ccc([N+](=O)[O-])cc1 (configuration not stated) | · | · | – | – | – | ·
Cc1ccc(NC(=O)CN(C)C(=O)C2COc3ccccc3O2)cc1 (configuration not stated) | – | · | – | · | – | ·
O=C(NC(=S)Nc1ccc(S(=O)(=O)Nc2nccs2)cc1)c1ccc(F)c(F)c1 | – | – | 25.1µM | – | – | ·
COC(=O)c1ccc(N2C(=O)CC(N(C)Cc3ccccc3)C2=O)cc1 (configuration not stated) | – | – | 8.9µM | – | – | –
C/C(=N\NC(=O)c1cccc(N/N=C(\C)c2ccccc2)c1)c1ccccc1 | – | ? | 11.9µM | ? | – | –
O=C(c1cccc(Cl)c1)N1CCN(c2ncnc3c2cnn3-c2ccccc2)CC1 | – | · | 7.9µM | · | – | ·
CC(=O)NC(Cc1ccccc1)C(C)=O (configuration not stated) | – | · | – | · | – | ·
Cc1ccc(NC(=O)COC(=O)/C=C/c2ccc(Br)o2)cc1S(=O)(=O)N(C)C | – | · | 20µM | · | – | ·

Source: PubChem
